VP16 counter: VP16 counterscreen qHTS for inhibitors of ROR gamma transcriptional activity; Drosophila S2 Gal4-VP16 UAS-luciferase, luminescence, 20 h; Potency, µM (top dose mostly 53.6 µM), most hits filed as inhibitors; AID 2546, 2010; 310,000 tested, 3.5% active;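 further: Gal4-VP16 expression switched on by copper sulfate through the metallothionein promoter; nearly all actives have a fitted effect of over 50% in size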
GALK inh: qHTS Assay for Inhibitors of Human Galactokinase (GALK); AID 1868, 2009; 270,000 tested, 0.007% active; Purified GALK, Kinase-Glo residual ATP luminescence; Potency, µM (titrated, usually from 57.5 µM), hits mostly inhibitors
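The enzyme phosphorylates galactose (100 uM) using ATP (35 uM); inhibition is detected as higher residual ATP, quantified by bioluminescence after 1 h reaction at room temperature, pH 8.0.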
TrxR1 inh: qHTS Assay for Inhibitors of Mammalian Selenoprotein Thioredoxin Reductase 1 (TrxR1): qHTS. recombinant rTrxR1, NADPH fluorescence consumption, selenite substrate. 390,000 tested, 1% active. Potency, µM (doses to about 114 µM), usual class: inhibitors. Thioredoxin reductase 1, cytoplasmic (Rattus norvegicus), O89049; further: nearly all actives have a fitted effect of over 65% in size
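Rat TrxR1 (90 nM in the dispensed reagent) was pre-reduced with 400 uM NADPH for 5 min at room temperature, then incubated with compound for 15 min. After 400 uM selenite was added, NADPH fluorescence (Ex 340/Em 450 nm) was followed for 8 min.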
RORgamma inh: qHTS for inhibitors of ROR gamma transcriptional activity. Drosophila S2 Gal4-RORgamma UAS-luciferase reporter, 20 h. 310,000 tested, 5.4% active. AID 2551, 2010. Nuclear receptor ROR-gamma (Mus musculus), P51450. Potency, µM (series often up to 53.6 µM), hits mostly inhibitors; further: nearly all actives have a fitted effect of over 60% in size
Target sequence (P51450 whole entry, looked up, the tested form may be a part): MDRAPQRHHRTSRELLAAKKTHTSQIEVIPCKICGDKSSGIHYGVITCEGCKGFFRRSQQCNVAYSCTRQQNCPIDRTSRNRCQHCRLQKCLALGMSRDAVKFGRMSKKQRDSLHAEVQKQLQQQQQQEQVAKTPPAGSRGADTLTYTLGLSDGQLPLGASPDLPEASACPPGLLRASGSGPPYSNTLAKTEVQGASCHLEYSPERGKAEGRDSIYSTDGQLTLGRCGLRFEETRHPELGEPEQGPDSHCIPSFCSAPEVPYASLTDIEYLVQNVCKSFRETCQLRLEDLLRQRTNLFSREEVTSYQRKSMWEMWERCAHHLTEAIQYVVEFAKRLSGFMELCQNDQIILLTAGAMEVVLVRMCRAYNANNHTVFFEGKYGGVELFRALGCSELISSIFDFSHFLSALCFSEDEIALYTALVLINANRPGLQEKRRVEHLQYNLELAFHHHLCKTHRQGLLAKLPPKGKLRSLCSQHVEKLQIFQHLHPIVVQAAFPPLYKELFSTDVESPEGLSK
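Schneider cells (Drosophila), stable Gal4 DBD–ROR gamma + UAS-luc; 1 hr cmpd preincubation; Cu2+ induction 700 uM final; 20 hr ambient; luminescence.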
Coupling enz: qHTS Assay for Inhibitors of Fructose-1,6-bisphosphate Aldolase from Giardia Lamblia: Coupling assay counterscreen | coupling enzyme system counterscreen, AmpLite Red fluorescence | activity change, negative = inhibition, % at 58.2 µM, hits read low | 290,000 tested, 0.67% active | AID 2472, 2010; in the data active means activity change below about -30%
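Counterscreen of the coupled detection system alone, without aldolase: glyceraldehyde-3-phosphate coupling enzymes plus AmpLite Red readout. Compounds at 57.5 uM final, 10 min RT preincubation, 20 min RT reaction, fluorescence 525/598 nm.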
TrxR1 substrate: qHTS Assay for Substrates of Mammalian Selenoprotein Thioredoxin Reductase 1 (TrxR1): qHTS. Potency, µM (highest dose often 114 µM). purified TrxR1 substrate turnover, NADPH consumption readout. AID 588456, 2011. 390,000 tested, 0.01% active; further: nearly all actives have a fitted effect of over 50% in size
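Rat TrxR1, dispensed at 90 nM, was prereduced with 400 uM NADPH (final) for 5 min at ~22 deg C, then incubated with compound 15 min before 400 uM selenite. A first-read NADPH fluorescence drop versus no-compound background flagged substrates.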
A number is an active result; 0 = inactive; ? = inconclusive; - = no result shown; [ ] = dose if it differs, or a comment. This is a sample that favours compounds with a hit; in the whole collection about 5.9% have one here. Unless noted, the call rests on the fitted dose curve; in most records, active means well fitted curve in the direction sought with a large enough effect; inconclusive means small, poorly fitted or top-dose-only effect, or another doubt; inactive means no such curve, though single readings can be large; an effect the other way counts as inactive or inconclusive.

SMILES	VP16 counter	GALK inh	TrxR1 inh	RORgamma inh	Coupling enz	TrxR1 substrate
Cc1oc(-c2ccccc2F)nc1CS(=O)CC(=O)NC1CCCC1 (configuration not stated)	0	0	28.2µM	0	0	0
Nc1ccc(C(=O)Nc2nc3ccccc3s2)cc1	?	0	?	?	0	0
O=C(NCCCN1CCOCC1)/C(=C/c1cccnc1)NC(=O)c1ccccc1	0	0	0	0	0	0
COc1cc(SC)ccc1C(=O)Nc1ccc(C)cc1	20µM	0	0	?	0	0
COc1ccc(-c2nc3ccccc3nc2-c2ccc(OC)cc2)cc1	0	0	0	0	0	0
COc1ccccc1N1CCN(C(=O)c2ccc3c(=O)n4c(nc3c2)CCCCC4)CC1	-	-	0	-	-	0
O=C(O)c1ccc(N/N=C/C=C/c2ccccc2)cc1	1.1µM	0	0	11µM	0	0
Cc1ccc(F)c(C2C3C=CCCC3(C)C(=O)N2Cc2ccccc2)c1 (configuration not stated)	31.6µM	-	0	?	0	0
COc1ccc(/C=C/C(=O)OCC(=O)Nc2cc(C(N)=O)cc(C(N)=O)c2)cc1	0	0	0	0	0	0
O=C(Cc1ccccc1)Nc1nc(=O)c2ccccc2s1	4.5µM	0	0	?	-	0
COc1cc2c(cc1OC)CN(C(=O)c1ccc(S(=O)(=O)N3CCCC3)cc1)CC2	0	0	0	0	0	0
CCCC(=O)NC(=S)Nc1ccc(N2CCOCC2)c(Cl)c1	?	0	?	12.6µM	0	0
O=C(c1ccc(Cl)cc1)c1ccc(OCC(=O)N2CCOCC2)cc1	11µM	0	0	?	0	0
COc1ccc(C(=O)NC(=S)NNC(=O)c2ccco2)cc1	?	0	0	11µM	0	0
CNC(=O)C(Sc1nc(C)nc2c1oc1ccccc12)C(C)=O (configuration not stated)	7.1µM	0	0	0	0	0
O=C(CCc1ccccc1)NC(=S)Nc1ccc(S(=O)(=O)N2CCOCC2)cc1	0	-	0	22µM	0	0
O=C(N/N=C/c1ccc(Br)o1)c1ccc2c(c1)OCCO2	?	0	?	11µM	0	0
O=C1S/C(=C/c2ccc(N3CCOCC3)o2)C(=O)N1Cc1ccc(F)cc1	0	0	8.91µM	0	-	0
O=C(Nc1ccncc1)c1ccc(Br)cc1	0	0	0[2.29 µM]	0	0	0
Cc1onc(-c2c(F)cccc2Cl)c1C(=O)NC(=S)NCc1cccnc1	?	0	0	16µM	0	0
COCC(C)NC(=O)COCc1cc(-c2ccc3c(c2)OCO3)on1 (configuration not stated)	0	0	?	0	0	0
CCOC(=O)Cc1ccc(NC(=O)c2ccc(C(C)(C)C)cc2)cc1	?	0	0	0.2µM	0	0
CCCCn1c(-c2ccsc2)nc2c1c(=O)[nH]c(=O)n2CCC	0	0	0	0	-31	0
Cn1c(-c2c(N)n(CCCc3ccccc3)c3nc4ccccc4nc23)nc2ccccc21	2.82µM	0	0	0.794µM	-	0
O=C(O)CCN1C(=O)/C(=C/c2ccc(-c3nc4ccccc4s3)o2)SC1=S	0	0	?	0	0	0
N#Cc1ccc(C(=O)OCC(=O)NC(=O)NCc2ccccc2)cc1	-	-	0	-	-	0
O=C(CSc1n[nH]c(-c2ccncc2)n1)Nc1ccc(F)cc1	0	0	0	0	0	0
O=C(Nc1ccc(S(=O)(=O)N2CCOCC2)cc1)c1ccc(S(=O)(=O)N2CCOCC2)cc1	0	-	0	0	0	0
Cc1ccc(C(C)C)c(OCC(O)CN2CCc3ccccc3C2)c1 (configuration not stated)	22µM	0	0	0	0	0

Assay outcomes as filed in PubChem.
